The full list was thinned out, with hits kept by preference.
12-LOX inh: Primary qHTS assay for inhibitors of human arachidonate 12S-lipoxygenase (ALOX12): Round 2; purified 12hLO, xylenol orange hydroperoxide absorbance; Potency, µM (series often up to 108 µM), without a hit: at the highest dose activity change, negative = inhibition, usual class: inhibitors; 580,000 tested, 1.1% active; AID 1671190, 2021; also: potency is read from the fitted curve at half-maximal effect
Target sequence (P18054 whole entry, looked up): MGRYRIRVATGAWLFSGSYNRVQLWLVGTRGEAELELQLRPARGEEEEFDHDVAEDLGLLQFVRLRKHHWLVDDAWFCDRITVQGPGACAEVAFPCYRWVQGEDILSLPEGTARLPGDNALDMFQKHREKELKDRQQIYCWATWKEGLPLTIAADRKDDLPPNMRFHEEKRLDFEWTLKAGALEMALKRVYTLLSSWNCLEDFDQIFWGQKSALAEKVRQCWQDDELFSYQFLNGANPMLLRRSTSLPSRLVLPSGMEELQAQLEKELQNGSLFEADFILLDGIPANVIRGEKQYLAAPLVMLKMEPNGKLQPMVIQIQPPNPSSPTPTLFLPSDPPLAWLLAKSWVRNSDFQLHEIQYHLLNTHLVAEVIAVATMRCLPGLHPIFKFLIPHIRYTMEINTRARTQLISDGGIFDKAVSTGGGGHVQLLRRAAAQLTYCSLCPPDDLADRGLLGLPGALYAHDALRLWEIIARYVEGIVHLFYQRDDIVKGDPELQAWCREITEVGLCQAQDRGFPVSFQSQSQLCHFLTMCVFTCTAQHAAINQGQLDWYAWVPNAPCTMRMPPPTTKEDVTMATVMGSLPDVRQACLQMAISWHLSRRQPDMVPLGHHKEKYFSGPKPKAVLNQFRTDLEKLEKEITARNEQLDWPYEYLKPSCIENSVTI
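Purified human 12hLO at 150 nM in 25 mM Hepes, 0.01% Triton X-100, pH 7.0, preincubated 15 min at room temperature with compound. Reaction started with 40 uM arachidonic acid, 30 min at room temperature. Hydroperoxide measured by Fe-xylenol orange, 573/405 nm absorbance ratio.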
TDP1 cell CPT: qHTS for Inhibitors of human tyrosyl-DNA phosphodiesterase 1 (TDP1): qHTS in cells in presence of CPT. chicken DT40 Tdp1-/-;hTDP1 cells + 20 nM CPT, ATP luminescence, 48 h. Potency, µM (top dose mostly 46.2 µM), without a hit: at the top dose activity change, negative = growth inhibition, hits mostly inhibitors. 420,000 tested, 12% active; also: potency is read from the fitted curve at half-maximal effect; nearly all actives have a fitted effect of over 55% in size
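Chicken DT40 Tdp1-/- cells complemented with human TDP1, 400 cells/well, exposed to compounds plus 20 nM camptothecin for at least 48 h at 37 C; viability read as ATP content by CellTiter-Glo luminescence.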
TDP1 cell noCPT: qHTS for Inhibitors of human tyrosyl-DNA phosphodiesterase 1 (TDP1): qHTS in cells in absence of CPT. Potency, µM (titrated, usually from 46.2 µM), without a hit: at the top dose activity change, negative = growth inhibition, hits mostly inhibitors. 420,000 tested, 15% active. DT40 Tdp1-/- hTDP1 cells, no CPT, ATP luminescence, 48 h; also: potency is read from the fitted curve at half-maximal effect; nearly all actives have a fitted effect of over 55% in size
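No-CPT arm: Tdp1-/-;hTDP1 DT40 cells (400/well) plus compounds, incubated ≥48 hr at 37 °C. Readout CellTiter-Glo luminescence.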
IL-1B inflam inh: qHTS for Inhibitors of Inflammasome Signaling: IL-1-beta AlphaLISA Primary Screen | AID 743279, 2014 | activity change, % at 57.5 µM | 360,000 tested, 4.7% active | THP-1 LPS/ATP IL-1B secretion, AlphaLISA, 16 h; active compounds read low; in the data active = activity change below about -50%; inconclusive = mostly about -30% to -49%
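THP-1 cells pretreated 1 hr with compounds (up to 57.5 uM final), then stimulated with LPS (250 ng/mL final) plus ATP (1.25 mM final); secreted IL-1B measured by AlphaLISA after 16 hr, decreased signal indicating inhibition.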
HT1080 IDH1KD tx: qHTS for induction of synthetic lethality in tumor cells producing 2HG: qHTS for the HT-1080-IDH1KD cell line; HT-1080 IDH1 knockdown viability, ATP luminescence, 48 h; Potency, µM (titrated, usually from 46.1 µM), inactives show at the top dose activity, negative = toxicity, most hits filed as cytotoxic; 360,000 tested, 2% active;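 also: potency is read from the fitted curve at half-maximal effect; 0% = DMSO wells and -100% = cell-free medium wells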
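IDH1KD HT-1080 cells, 750/well, RPMI + 5% FBS; compound pinned after 2 h settling; 48 h, 37 °C; CellTiter-Glo luminescence; % activity normalised to DMSO and no-cell wells; curves fitted, classed by r2 and efficacy.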
HT1080-NT tox: qHTS for induction of synthetic lethality in tumor cells producing 2HG: qHTS for the HT-1080-NT fibrosarcoma cell line; 360,000 tested, 1.6% active; Potency, µM (highest dose often 46.1 µM), for the others: top-dose activity, negative = less viability, most hits filed as cytotoxic; AID 686970, 2013; HT-1080-NT fibrosarcoma viability, CellTiter-Glo ATP luminescence, 48 h;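 also: NT is the 2HG producing partner of a matched IDH1 knockdown line; potency is read from the fitted curve at half-maximal effect; 0% = DMSO-treated cells and -100% = media-only wells without cells; nearly all actives have a fitted effect of over 55% in size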
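Viability of the 2HG-overproducing fibrosarcoma line after 48 hours of compound exposure at 37 degrees C was determined by luminescence with CellTiter-Glo, and concentration-effect curves were then fitted and categorized.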
An asterisk follows results filed as active; ? = inconclusive; nt = not tested or not shown; [ ] = dose if it differs, or a comment. Unless noted, calls follow the shape of the dose curve; as a rule, active = well fitted curve in the direction sought with a large enough effect; inconclusive = small, poorly fitted or top-dose-only effect, or another doubt; inactive = no such curve, though single readings can be large; an effect the other way counts as inactive or inconclusive. Unless noted, % is scaled to controls: 0 for no effect and ±100 for the full control effect.

SMILES | 12-LOX inh | TDP1 cell CPT | TDP1 cell noCPT | IL-1B inflam inh | HT1080 IDH1KD tx | HT1080-NT tox
CCNC(=O)N1CCCC1c1noc(CCC(=O)N(C)CCOC)n1 (configuration not stated) | 50% | nt | nt | nt | nt | nt
CCCc1cc(=O)oc2c(C)c(O[C@@H]3O[C@H](CO)[C@@H](O)[C@H](O)[C@H]3O)ccc12 | 7% | ? | 7.3µM* | -11 | -9% | -13%
Cc1ccc(C(C)C)c(OCc2nn(CC(=O)c3ccc(OC(F)F)cc3)c3[n+]2CCCCC3)c1 | nt | 0.58µM* | 0.58µM* | -107* | 18µM* | 15µM*
CCOc1ncnc2c1[nH]c1ccccc12 | 2% | ? | ? | ? | -17% | -21%
C[C@H]1[C@@H]2[C@@H](O)C([C@H](C)C(=O)N(C)Cc3ccccc3)CC[C@@]2(C)CC[C@@H]1NC(=O)c1ccccn1 (some centres not stated) | 65% | nt | nt | nt | nt | nt
OC[C@@H]1CN(Cc2cccc(F)c2)C[C@H]1c1nc(-c2ccncc2)no1 | 42% | nt | nt | nt | nt | nt
C[C@H]1COC(=O)[C@H](Cc2ccc(F)cc2)C/C=C\C[C@H](CC(=O)N(CCO)Cc2ccccc2)C(=O)N1 | -4% | ? | ? | -1 | 17% | 10%
CCCCn1c(CN2CCN(c3cccc(Cl)c3)CC2)nc2c1c(=O)n(C)c(=O)n2C | -14% | 7.3µM* | 6.5µM* | -8 | 2% | 2%
CN(Cc1c(C(=O)N/N=C/c2ccccc2O)nnn1-c1nonc1N)C1CCCCC1 | 6% | ? | 6.5µM* | 146 | ? | 12µM*
CSc1ccc(S(=O)(=O)NCC(=O)OC2CCOC2=O)cc1[N+](=O)[O-] (configuration not stated) | 0% | 1% | 6% | -68* | 6% | 4%
CCOC(=O)CNS(=O)(=O)c1cc(-c2nn(C)c(=O)c3ccccc23)ccc1C | ? | ? | ? | -92* | 0% | 2%
CSc1ncc(C(=O)N2CCN(c3ccc(F)cc3)CC2)c(C)n1 | -12% | -28% | -25% | nt | nt | nt
COc1ccc(NC(=O)CN(c2ccccc2F)S(=O)(=O)c2ccc(C)cc2)c(OC)c1 | ? | 16µM* | 15µM* | 51 | -13% | ?
Cc1ccc(C)c(NC(=O)CN(C)C(=O)c2cccc(S(=O)(=O)N3CCN(Cc4ccccc4)CC3)c2)c1 | 0% | 18µM* | 12µM* | -5 | ? | 21µM*
OCCCc1nc2ccc(Br)cc2[nH]1 | 1% | nt | nt | nt | nt | nt
O=C(Nc1cc([N+](=O)[O-])ccc1N1CCOCC1)c1cccs1 | 429% | -4% | 5% | 3 | -2% | -1%
Cc1ccc(S(=O)(=O)N2CCN(C3CCN(Cc4cccnc4)C3=O)CC2)cc1 (configuration not stated) | 19% | nt | nt | nt | nt | nt
CCN(CC(=O)Nc1ccccc1C(F)(F)F)C(=O)CCc1ccccc1 | -15% | 2% | -1% | 9 | 0% | 0%
O=C(c1ccc(-c2ccccc2)c(F)c1)C1CCCN(CCCn2cccn2)C1 (configuration not stated) | 10% | 16µM* | ? | ? | -11% | -7%
COc1ccc(CC(=O)NCC2CCCN(Cc3ccc(OC(F)(F)F)cc3)C2)cc1 (configuration not stated) | -1% | 0% | 18µM* | -22 | -5% | ?
Cc1ccc(NC(=O)CC(C)(C)CC(=O)O)c(C)c1 | 64% | nt | nt | nt | nt | nt
CC(C)c1cc(C(=O)N2CCN(C(=O)c3ccccc3)CC2)c2ccccc2n1 | -12% | nt | nt | nt | nt | nt
CCCC(=O)N1CCC2(CC1)N(c1ccccc1)C(=O)CS2(=O)=O | 6% | nt | nt | nt | nt | nt
CCc1ccccc1OCC(=O)Nc1cccc(S(=O)(=O)NCc2ccco2)c1 | -8% | 18µM* | ? | ? | -18% | -17%
CN1C(=O)C(CC(=O)NC2CCCCC2)=C2CCCCC21 (configuration not stated) | 49% | nt | nt | nt | nt | nt
SMILES | 12-LOX inh | TDP1 cell CPT | TDP1 cell noCPT | IL-1B inflam inh | HT1080 IDH1KD tx | HT1080-NT tox
COCCN1C(=O)CO[C@H]2CN(C3CCN(C(C)=O)CC3)C[C@H]21 | 12%[176 µM] | nt | nt | nt | nt | nt
Cc1cccc(-c2nc(SCC(=O)Nc3ccc4c(c3)OCO4)c(-c3ccccc3)[nH]2)c1 | -4% | 21µM* | ? | nt | nt | nt
Cc1nn(-c2ccccc2)c(N2CCCCC2)c1/C=N/NC(=O)c1ccncc1 | -1% | 13µM* | 23µM* | 12 | -4% | -11%
CC(C)c1cc(C(=O)Nc2ccc(C(N)=O)cc2)c2ccccc2n1 | 28% | nt | nt | nt | nt | nt
O=C(Nc1cccc(NC(=O)c2cccs2)c1)c1ccc([N+](=O)[O-])o1 | -6% | 3.3µM* | 3.7µM* | -102* | 23µM* | 10µM*
O=C1CCC(C(=O)NCCN2C(=O)S/C(=C\c3cccnc3)C2=O)=NN1 | -18% | ? | -16% | -3 | -9% | -14%
CC(=O)[C@@H]1[C@@H](C(=O)c2ccccc2)[C@]2(C(=O)Nc3ccccc32)[C@H]2C=Cc3cc(F)ccc3N12 | -1% | 23µM* | 18µM* | 0 | -18% | -25%
COc1ccc(N=c2oc3c(OC)cccc3cc2C(=O)NCc2ccco2)c(OC)c1 | nt | ? | 13µM* | -22 | 1% | 1%
COc1ccccc1NC(=O)CN1C(=O)C(c2ccc(F)cc2)=NC12CCCCC2 | -3% | ? | 23µM* | nt | nt | nt
COc1cccc(/C=N/NC(=O)COc2cccc3cccnc23)c1O | -8% | 7.3µM* | 4.1µM* | 120 | 18µM* | -21%
N#Cc1c(N)nc2c3c(sc(=N)c2c1N)NC(=O)CC3c1c(F)cccc1Cl (configuration not stated) | -8% | ? | 6.5µM* | 10 | -13% | -1%
COCC1(C(=O)N2CCc3c(c(C(=O)O)nn3CC3CC3)C2)CCC1 | 5% | nt | nt | nt | nt | nt
CC(c1ccco1)N(C(=O)c1ccc(C(F)(F)F)cc1)c1ccccn1 (configuration not stated) | -4% | -21% | ? | -2 | 6% | 2%
